High-throughput results from PubChem.
Only some compounds are listed: those with a hit (about 3.2% of all), similar ones and a draw of the others.
SKN-1 block: inhibitors of C. elegans SKN-1; C. elegans VP596 Pgst-4::GFP/RFP ratio, acrylamide-induced, 24 h; inhibition, % at 21.8 µM; 0.49% of 360,000 active; AID 624304;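 active means interference check ratio from 0.5 to 1.5 plus GFP to RFP signal ratio inhibition reaching or exceeding a fixed threshold, cut at about 30% in these data, passing the limit was not always enough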
MEKK3 PB1 HTS: raises or lowers MEK5 binding to the human MEKK3 PB1 domain; bead-based flow cytometry, Alexa488-MEK5 binding to MEKK3; actives lie on both sides; 0 = blocked by unlabeled MEK5, 100 = vehicle; binding response (% of control), % at 10 µM; 1.4% of 290,000 active; AID 1529;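 active means binding response more than 3 SD above or below the average of its plate-row segment, actives on both sides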;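 further: Alexa488 bead fluorescence after subtracting the streptavidin-only scavenger bead signal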
MEKK2mut PB1 HTS: signal of MEK5 binding to mutant human MEKK2 PB1 domain. bead flow cytometry, Alexa488-MEK5 binding to MEKK2 mutant. percent response, % at 10 µM. 0.35% of 290,000 active. AID 1530; in the data active means percent response above about 24%, passing the limit was not always enough
MEKK2 WT-MEK5: raises or lowers MEK5 binding to wildtype human MEKK2 PB1 domain | Q9Y2U5 | bead flow cytometry, Alexa488-MEK5 binding to MEKK2 WT; actives lie on both sides | binding response (% of control), % at 10 µM | 1.1% of 290,000 active | AID 1531; in the data active means binding response below about 67% or above about 130%
CendR NRP1 mod: alters CendR peptide binding to human NRP-1. O14786. FAM-RPARPAR peptide binding to NRP-1, fluorescence polarization. inhibition, % at 25 µM. 0.85% of 360,000 active. AID 602438;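 active means inhibition or corrected inhibition above about 18%, plus a signal ratio from 0.5 to 1.5, limit read from the data, passing the limit was not always enough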
MEKK2wt confirm: raises or lowers MEK5 binding to wildtype human MEKK2, retest. shares compounds with MEKK3 PB1 HTS. bead flow cytometry, Alexa488-MEK5 binding to MEKK2 WT; actives lie on both sides. binding response (% of control), % at 10 µM. 2.4% of 5,900 active. AID 1892; in the data active means binding response below about 16% or above about 210%; inactive means in between
MEKK2mut confirm: signal of MEK5 binding to mutant human MEKK2, retest; shares compounds with MEKK3 PB1 HTS; bead flow cytometry, Alexa488-MEK5 binding to MEKK2 mutant; percent response, % at 10 µM; 2% of 5,900 active; in the data active means percent response mostly above about 71%, no sharp cut-off; inactive means mostly below about 38%;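 further: higher means compound restores mutant binding toward wildtype level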
MEKK3 confirm: confirmation of inhibitors of MEK5 binding to human MEKK3 | shares compounds with MEKK3 PB1 HTS | bead flow cytometry, Alexa488-MEK5 binding to MEKK3; hits give low values | binding response (% of control), % at 10 µM | 1.8% of 5,900 active;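 active means binding response below 72% of control, or above a set upper limit, though filed actives all read lower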
Each line names hits and unclear results; the compound was inactive in the other large screens (follow-up assays come after a bar, where shown); [ ] = dose if it differs, or a comment.

COc1ccc(/C=C/C(=O)NCCCN2CCCCCC2)cc1	MEKK2mut PB1 HTS 28.0, MEKK2 WT-MEK5 155.0 | MEKK2wt confirm inactive | MEKK2mut confirm inactive | MEKK3 confirm inactive
C=C(C)Cn1c(SCC#N)nc2ccccc2c1=O	MEKK3 PB1 HTS 82[inhibitor] | MEKK2wt confirm inactive | MEKK2mut confirm inactive | MEKK3 confirm inactive
Cc1c([N+](=O)[O-])cnc(Sc2ccccc2)c1[N+](=O)[O-]	none (no result: MEKK3 PB1 HTS, MEKK2mut PB1 HTS, MEKK2 WT-MEK5)
CCOC(=O)C1=C(C)N=c2s/c(=C/c3ccc(OCC(=O)O)c(OC)c3)c(=O)n2C1c1ccc(Cl)cc1 (stereo not drawn)	none (no result: MEKK3 PB1 HTS, MEKK2mut PB1 HTS, MEKK2 WT-MEK5)
CCCCC(=O)N(C)c1c(CC)nc2c(OCC(=O)c3ccc(F)cc3)cccn12	none (no result: MEKK3 PB1 HTS, MEKK2mut PB1 HTS, MEKK2 WT-MEK5)
O=C(Nc1ccccc1C(=O)N1CCOCC1)C1CCCO1 (stereo not drawn)	MEKK3 PB1 HTS 1.0[inhibitor], MEKK2 WT-MEK5 -1.0[inhibitor] | MEKK2wt confirm inactive | MEKK2mut confirm inactive | MEKK3 confirm inactive
CN(C)CCNc1ncnc2oc(-c3ccccc3)c(-c3ccccc3)c12	none
Cc1ccc(-c2ccc(SCC(=O)N3CCN(c4ccccc4)CC3)nn2)cc1	MEKK3 PB1 HTS 138 | MEKK2wt confirm inactive | MEKK2mut confirm inactive | MEKK3 confirm inactive
COc1c(NC=O)c2c(c([N+](=O)[O-])c1OC)C(=O)OC2	none (no result: MEKK3 PB1 HTS, MEKK2mut PB1 HTS, MEKK2 WT-MEK5)
CC(=O)c1ccc(NC(=O)CCOc2cc(C)ccc2C)cc1	none
CCCCN(CC)CCCNC(=S)Nc1ccc2nc(N3CCN(C)CC3)cc(C)c2c1	MEKK2 WT-MEK5 142 | MEKK2wt confirm inactive | MEKK2mut confirm inactive | MEKK3 confirm inactive
CCCc1ccc(S(=O)(=O)Nc2ccc(C)c(NS(C)(=O)=O)c2)cc1	none
COc1cc(OC)c2c(-c3ccccc3)cc(=O)oc2c1C(CC(=O)N1CCCC1)c1ccc2c(c1)OCO2 (stereo not drawn)	none
COc1ccc(C(CCNCc2ccc(N(C)C)cc2)c2ccccc2)cc1 (stereo not drawn)	MEKK2 WT-MEK5 159 | MEKK2wt confirm inactive | MEKK2mut confirm inactive | MEKK3 confirm inactive
CCOC(=O)C1(C)CCCN1C(=O)c1csnn1 (stereo not drawn)	none (no result: MEKK3 PB1 HTS, MEKK2mut PB1 HTS, MEKK2 WT-MEK5)
C(=C\c1ccccc1)/CN1CCN(C(c2ccccc2)c2ccccc2)CC1	MEKK2 WT-MEK5 165 | MEKK2wt confirm inactive | MEKK2mut confirm inactive | MEKK3 confirm inactive
CC(C)Oc1ccc(C(CCNCc2ccc(O)cc2)c2ccccc2)cc1 (stereo not drawn)	MEKK2mut PB1 HTS 24, MEKK2 WT-MEK5 150, CendR NRP1 mod 25 | MEKK2wt confirm inactive | MEKK2mut confirm inactive | MEKK3 confirm inactive
COCCNC(=S)Nc1ccc2nc(N3CCN(C)CC3)cc(C)c2c1	none
CS(=O)(=O)NN1C(=O)c2ccccc2NC1c1cc2ccccc2nc1Cl (stereo not drawn)	MEKK3 PB1 HTS 132 | MEKK2wt confirm inactive | MEKK2mut confirm inactive | MEKK3 confirm inactive
C[C@H](NC(=O)C1CCN(C(=O)[C@@H]2CCCN2C(=O)OC(C)(C)C)CC1)C(=O)NCc1ccc(F)cc1	none (no result: MEKK3 PB1 HTS, MEKK2mut PB1 HTS, MEKK2 WT-MEK5)
COc1cccc(NC(=O)CN(c2cccc(C(F)(F)F)c2)S(C)(=O)=O)c1	MEKK3 PB1 HTS 80[inhibitor] | MEKK2wt confirm inactive | MEKK2mut confirm inactive | MEKK3 confirm inactive
CCOC(=O)CC1(CCc2ccccc2)Oc2ccccc2O1	none (no result: MEKK3 PB1 HTS, MEKK2mut PB1 HTS, MEKK2 WT-MEK5)
O=C1NC(c2ccc(Cl)cc2)=COc2ccccc21	MEKK3 PB1 HTS 143 | MEKK2wt confirm inactive | MEKK2mut confirm inactive | MEKK3 confirm inactive
Cc1ccc(/C(O)=C2\C(=O)C(=O)N(C)C2c2ccc(F)cc2)cc1 (stereo not drawn)	none
